Inconclusive results are not listed. Unmarked numbers belong to inactive results. Active and inactive are the calls of the source. The call rests on the fitted dose curve; in most records, active means well fitted curve in the direction sought with a large enough effect; inconclusive means small, poorly fitted or top-dose-only effect, or another doubt; inactive means no such curve, though single readings can be large; an effect the other way counts as inactive or inconclusive.

The source of these data is PubChem BioAssay (NCATS).

The target in assay [1] is Cellular tumor antigen p53 (Homo sapiens) (UniProt P04637). The assay is described as follows: Primary qHTS for small molecule compounds that upregulate eGFP-tagged delta133p53alpha (in N-terminal) cells. (AID 2060322). Further: nearly all actives have a fitted effect of over 75% in size. Further: potency means the concentration at half of the fitted maximal effect.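 On activation: series mostly up to about 56 µM; 0% = DMSO vehicle and 100% = reference activator.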 To be noted: NCI-H358 eGFP-delta133p53alpha fluorescence, 24 h; activation: hits give high values. A digest of the protocol: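 NCI-H358 cells pre-induced 24 h with 10 ng/ml doxycycline to express N-terminal eGFP-delta133p53alpha, then dosed 24 h at 37C without doxycycline; fixed, Hoechst-stained, GFP intensity by laser scanning cytometry, normalized to DMSO (0%) and 57.5 uM 5-azacytidine (100%).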

The target of assay [2] is Aldehyde dehydrogenase, mitochondrial (Homo sapiens) (UniProt P05091). The assay is described as follows: qHTS for Inhibitors of the Aldehyde Dehydrogenase Family (ALDH2) Primary screen (AID 2061308).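 Further: plate controls were vehicle for no effect and reference inhibitor for full effect; nearly all actives have a fitted effect of over 55% in size.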 A general note: In qHTS, concentration-response curves come from the screen itself.
The target in assay [3] is Retinaldehyde dehydrogenase 3 (Homo sapiens) (UniProt P47895). As to the kind of experiment: qHTS for Inhibitors of the Aldehyde Dehydrogenase Family (ALDH1A3) Primary screen (AID 2061315).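 Further: plate controls were DMSO vehicle for no effect and reference inhibitor for full effect.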

Cellular tumor antigen p53 (Homo sapiens), sequence (P04637 whole entry, looked up): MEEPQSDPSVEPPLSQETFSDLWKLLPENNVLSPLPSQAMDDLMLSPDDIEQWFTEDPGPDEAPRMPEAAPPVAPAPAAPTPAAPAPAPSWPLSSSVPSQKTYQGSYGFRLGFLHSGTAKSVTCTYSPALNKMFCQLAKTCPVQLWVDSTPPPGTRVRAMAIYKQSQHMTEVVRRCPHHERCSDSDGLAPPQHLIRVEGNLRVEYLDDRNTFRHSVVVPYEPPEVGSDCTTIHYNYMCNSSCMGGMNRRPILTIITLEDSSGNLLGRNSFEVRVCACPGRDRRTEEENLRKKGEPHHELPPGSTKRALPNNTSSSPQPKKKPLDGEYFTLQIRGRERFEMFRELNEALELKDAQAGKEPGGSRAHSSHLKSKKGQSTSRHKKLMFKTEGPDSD

For the compound `C[C@]12CC/C(=N\OCC(=O)O)C=C1CC[C@@H]1[C@@H]2[C@@H](O)C[C@@]2(C)[C@H]1CC[C@]2(O)C(=O)CO`, the activation in assay [1] was 5.67%. For the same compound, the Potency entry in assay [2] and in assay [3] was “inactive” throughout.

As for `C=C(C)C1CCC2(C(=O)O[C@@H]3O[C@H](CO[C@@H]4O[C@H](CO)[C@@H](O)[C@H](O)[C@H]4O)[C@@H](O)[C@H](O[C@@H]4O[C@@H](C)[C@H](O)[C@@H](O)[C@H]4O)[C@H]3O)CCC3(C(=O)O)C(CCC4C5(C)CCC(O)C(C)(C)C5CCC43C)C12` (stereo partly specified), the activation in assay [1] was -13.7%. Besides, the Potency result in assay [2] and in assay [3] was “inactive” each time.

In the case of `O=C(CO)[C@@H](O)[C@H](O[C@@H]1O[C@H](CO)[C@H](O)[C@H](O)[C@H]1O)[C@H](O)CO`, the activation in assay [1] is 28.3%. Besides, the Potency result in assay [2] and in assay [3] was “inactive” throughout.

Consider `OC[C@H]1O[C@@H](OCCc2ccc(O)cc2)[C@H](O)[C@@H](O)[C@@H]1O`, for which the activation in assay [1] was -13.7%. Also, the Potency result in assay [2] and in assay [3] was “inactive” in each case.

In the case of `CC1CCC2(C)CCC3(C)C(=CCC4C5(C)CCC(O)C(C)(C(=O)O)C5CCC43C)C2C1C` (stereo unspecified), in assay [1], the activation is 19.6%. The Potency result in assay [2] and in assay [3] was “inactive” throughout.

On to `c1ccc(N2CCN(CCc3nn[nH]n3)CC2)cc1`, for which, in assay [1], the activation was -1.43%. Moreover, the Potency entry in assay [2] and in assay [3] was “inactive” each time.

As to `COc1cccc(OC)c1-c1ccc(C[C@H](NC(=O)c2c(Cl)cccc2Cl)C(=O)O)cc1`, the activation in assay [1] was 1.67%. Besides, the Potency result in assay [2] and in assay [3] was “inactive” each time.

Consider `COC(=O)C1=CO[C@@H](O[C@@H]2O[C@H](CO)[C@@H](O)[C@H](O)[C@H]2O)[C@@H]2C(C)CC(=O)[C@]12O` (stereo partly specified), for which the activation in assay [1] is 1.79%. The Potency result in assay [2] and in assay [3] was “inactive” each time.

Regarding `CC(=O)OC12CC(C)C(OC(=O)c3ccccc3)C1/C=C(/C)C(OC(=O)c1ccccc1)CC(=O)C(C)(C)/C=C/C(C)C2=O` (stereo unspecified), the activation in assay [1] was -7.14%. Further, the Potency result in assay [2] and in assay [3] was “inactive” each time.

For the compound `CNC12CC3C[C@@](C)(C1)C[C@](C)(C3)C2`, in assay [1], the activation is -6.33%. The Potency entry in assay [2] and in assay [3] was “inactive” throughout.

In the case of `CC(=O)OC[C@]12[C@H](OC(C)=O)[C@H](OC(=O)c3ccccc3)[C@@H]3[C@@H](OC(C)=O)[C@]1(OC3(C)C)[C@H](C)C[C@H](OC(C)=O)[C@@H]2OC(=O)c1ccccc1`, the activation in assay [1] was 3.05%. The Potency entry in assay [2] and in assay [3] was “inactive” throughout.

As to `C[C@@H]1O[C@@H](O[C@H]2[C@H](O[C@H]3CC[C@@]4(C)C(CC[C@]5(C)C4CC=C4C6CC(C)(C)CC[C@]6(C(=O)O[C@@H]6O[C@H](CO[C@@H]7O[C@H](CO)[C@@H](O[C@@H]8O[C@@H](C)[C@H](O)[C@@H](O)[C@H]8O)[C@H](O)[C@H]7O)[C@@H](O)[C@H](O)[C@H]6O)CC[C@]45C)[C@]3(C)CO)OC[C@H](O)[C@@H]2O)[C@H](O)[C@H](O)[C@H]1O` (stereo partly specified), the activation in assay [1] was 3.82%. The activity change, negative = inhibition is 15.8% [at 11.2 µM] in assay [2] and 17.4% [at 11.2 µM] in assay [3].

Consider `Cc1ccc(OC[C@H](O)[C@H](C)NC(C)C)c2c1CCC2`, for which the activation in assay [1] is 10.3%. The Potency entry in assay [2] and in assay [3] was “inactive” throughout.

On to `CC1C(O)C(O)C2C(C(=O)OCCc3ccc(O)cc3)=COC(O[C@@H]3O[C@H](CO)[C@@H](O)[C@H](O)[C@H]3O)C12` (stereo partly specified), for which the activation in assay [1] is 11.5%. The Potency entry in assay [2] and in assay [3] was “inactive” in each case.

With `CC(=O)OC[C@H]1O[C@H](O[C@]2(CO)O[C@H](CO)[C@@H](OC(=O)/C=C/c3ccccc3)[C@@H]2O)[C@H](O)[C@@H](O)[C@@H]1O`, the activation in assay [1] is -0.763%. Besides, the Potency result in assay [2] and in assay [3] was “inactive” in each case.

On to `COc1ccc(F)cc1-c1cc(NC(=O)[C@@H]2CCCNC2)ncc1Cl`, for which the Potency in assay [1] was 0.269 µM (active). Besides, the Potency entry in assay [2] and in assay [3] was “inactive” throughout.

For `CC(CCC1(O)OC2CC3C4CCC5CC(O[C@@H]6O[C@H](CO)[C@@H](O)[C@H](O)[C@H]6O[C@@H]6OC[C@@H](O)[C@H](O)[C@H]6O)C(O)CC5(C)C4CCC3(C)C2C1C)CO[C@@H]1O[C@H](CO)[C@@H](O)[C@H](O)[C@H]1O` (stereo partly specified), in assay [1], the activation is -5.36%. For the same compound, the Potency result in assay [2] and in assay [3] was “inactive” in each case.

Turning to `CC1(C)NC2N(C1=O)c1ccccc1C2(O)CC(C(=O)O)n1cnc2ccccc2c1=O` (stereo unspecified), the activation in assay [1] is -9.16%. The Potency entry in assay [2] and in assay [3] was “inactive” each time.

Regarding `C[C@@H]1C/C=C/C=C\C=C\C=C\[C@H](O[C@@H]2O[C@H](C)[C@@H](O)[C@H](N)[C@@H]2O)C[C@@H]2O[C@](O)(C[C@@H](O)C[C@H]3O[C@@H]3/C=C/C(=O)O1)C[C@H](O)[C@H]2C(=O)O`, the activation in assay [1] is 13.7%. In addition, the Potency result in assay [2] and in assay [3] was “inactive” in each case.

As to `C/C=C1\[C@H](O[C@@H]2O[C@H](CO)[C@@H](O)[C@H](O)[C@H]2O)OC=C(C(=O)OC)[C@H]1CC(=O)OC`, the activation in assay [1] was 4.46%. For the same compound, the Potency result in assay [2] and in assay [3] was “inactive” throughout.

Regarding `C=CC(C)(CC/C=C(\C)C(=O)OC)OC1OC(COC(=O)CC(C)(O)CC(=O)O)C(O)C(O)C1O` (stereo unspecified), in assay [1], the activation was -3.05%. Moreover, the Potency entry in assay [2] and in assay [3] was “inactive” in each case.

Consider `Nc1ncnc2c1c(-c1ccc(Cl)cc1)nn2-c1cccc(-c2cnnn2Cc2cccc(-c3ccccc3)c2)c1`, for which the activation in assay [1] is 8.04%. Further, the Potency entry in assay [2] and in assay [3] was “inactive” in each case.
